# Bioassay records (PubChem)
# HEK293 tox – cytotoxic compounds in HEK 293 cells | Potency, µM (series often up to 115 µM), most hits filed as inhibitors | 94,000 tested, 6.6% active | HEK 293 viability, ATP luminescence (CellTiter-Glo), 48-72 h; note: nearly all actives have a fitted effect of over 60% in size
#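 CellTiter-Glo luminescence (cellular ATP) was read after 48 or 72 hr of compound exposure at 37 degree Celsius. Cells were HEK 293 plated at 250 cells/well.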
# NPR1 antag – human Npr1 receptor antagonism. HEK293 hNpr1 GloSensor cGMP, ANP-stimulated luminescence. Potency, µM (top dose mostly 46.3 µM), usual class: inhibitors. 76,000 tested, 1.6% active; calls by dose curve; note: nearly all actives have a fitted effect of over 60% in size
#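 HEK293 cells stably expressing human Npr1 and cGMP GloSensor pGS-40F, loaded 2 h with 2% GloSensor reagent, given compound 30 min at room temperature. Luminescence read before and 20 min after 0.1 nM hNppA.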
# Luciferase inh – Photinus pyralis luciferase inhibition; AID 1347043; Potency, µM (doses to about 115 µM), hits mostly inhibitors; P08659; 76,000 tested, 2.5% active; purified P. pyralis luciferase, luminescence, biochemical; note: nearly all actives have a fitted effect of over 65% in size
#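 Inhibitors were tested against purified firefly luciferase in a biochemical, low-substrate format (both substrates at 10uM) and luminescence measured with a CCD imager.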
# 3T3 cytotox – NIH 3T3 cell cytotoxicity | 94,000 tested, 4.3% active | Potency, µM (titrated, usually from 96.7 µM), actives largely listed as inhibitors | AID 1345082 | NIH 3T3 viability, CellTiter-Glo ATP luminescence, 48-72 h; note: nearly all actives have a fitted effect of over 55% in size
#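 Mouse fibroblast NIH 3T3 cells, 400 per well, received compound via pintool and were incubated for 48 or 72 hr prior to CellTiter-Glo ATP luminescence measurement.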
# A number is an active result; 0 = inactive; ? = inconclusive; - = no result shown. A selection: hits, their analogues and other compounds. The true share with any hit is near 11%. Unless noted, calls come from the whole dose curve; as a rule, active = well fitted curve in the direction sought with a large enough effect; inconclusive = small, poorly fitted or top-dose-only effect, or another doubt; inactive = no such curve, though single readings can be large; an effect the other way counts as inactive or inconclusive.
SMILES,HEK293 tox,NPR1 antag,Luciferase inh,3T3 cytotox
CCOc1cc2c(cn1)NCCN(Cc1ccccc1OC)C2,?,0,0,?
O=C(c1ccc2ncccc2c1)N1CCOC(c2ccc(Cl)c(Cl)c2)C1 (stereo not drawn),?,?,0,?
CC1=C[C@@H](CNC(=O)CCC(=O)O)[C@H](C(C)C)C[C@H]1CC(=O)NCc1cccnc1,0,0,0,0
CCN1C(=O)C2(CCN(C(=O)NCCC(C)C)CC2)c2ccccc21,0,0,0,0
O=C(Nc1ccc(Cl)cc1)c1nc2c(o1)CCN(Cc1cccc(O)c1)CC2,31.6µM,2µM,25.1µM,?
Cc1c(F)cccc1NC(=O)Nc1cccc(-c2nnc3n2CCCC3)c1,0,0,?,0
CN1CC(=O)N(c2ccc(Cl)cc2)Cc2c(NCc3ccc(F)cc3)ncnc21,?,0,0,?
COc1ccccc1N1CCN(CC[C@@H]2CC[C@H](O)[C@@H](C(=O)NC3CCCCC3)O2)CC1,0,0,0,0
CC(=O)Nc1cc(-c2cn(C)c(=O)n3cc(CN4CC[S+](=O)([O-])CC4)nc23)ccn1,0,0,0,100µM
CCOC(=O)[C@H]1[C@@H](O)C(=O)N(Cc2ccccc2)C12CCN(C(=O)OCC)CC2,0,-,-,?
O=C(Cc1c[nH]c2ncc(-c3ccncc3)cc12)NCc1cccnc1,?,0,0,79µM
CC(=O)Nc1cc(-c2ccccn2)nn1-c1ccccc1,0,-,-,0
O=C(NC1CCN(CCn2nc3n(c2=O)CCCC3)C1)c1ccc(Cl)nc1 (stereo not drawn),0,-,-,0
CC(=O)N1CCN(c2cc(-c3noc([C@@H]4CCCN4Cc4ccccc4C)n3)ccn2)CC1,?,0,0,?
COc1ccc(CCC(=O)N2CC(N(CC(C)C)C3CCN(C)CC3)C2)cc1,0,-,-,0
Cc1ccc(C(=O)Nc2cccc(-c3nnc4n3CCCC4)c2)cc1,0,0,?,0
COc1cc(-c2nc(CN3CCSCC3)c(C)o2)ccc1F,0,0,0,0
Cc1nc(CN2C[C@H](C(=O)Nc3cccc(F)c3)C[C@@H]2c2ccc(F)cc2)cs1,39.8µM,0,0,39.8µM
Cc1ccc(C(=O)N[C@H]2CO[C@H]3[C@@H]2OC[C@@H]3n2cc(CC3CCCCC3)nn2)cc1,?,0,0,35µM
O=C1CC(c2ccccc2)N(S(=O)(=O)c2ccc3c(c2)CCC3)CCCCCN1 (stereo not drawn),0,0,0,0
O=C1NC(=NC2CCCC2)C2(CCCN(Cc3ccc(F)cc3)C2)N1c1cccnc1 (stereo not drawn),0,-,-,16µM
COCC(=O)N1CCC(C(=O)N2CCCC2c2nc3ccncc3[nH]2)CC1 (stereo not drawn),0,-,-,0
O=C(c1csc(Cc2ccccc2)n1)N1Cc2ccccc2C(O)C1 (stereo not drawn),?,0,40µM,?
COc1ccc(-c2cc(N3CCCC(NC(=O)c4ccc(C)nc4)C3)n[nH]2)cc1 (stereo not drawn),0,0,35.5µM,?
CC(=O)N1c2ccccc2CC1c1nc(C(C)C)no1 (stereo not drawn),0,0,?,0
SMILES,HEK293 tox,NPR1 antag,Luciferase inh,3T3 cytotox
COCCOc1ccc2c(n1)CCN(C(=O)COc1ccc(F)cc1)C2,0,0,0,0
CN1CCN(c2cc(=O)c3ccnc(-c4ccccc4O)c3o2)CC1,0,0,0,22.4µM
C=CCOc1c(OC)ccc2c1CN(Cc1ccccc1)C(=O)CCN2CC(C)O (stereo not drawn),0,-,-,?
O=C1NCCCCCCN(C(=O)C2CC=CC2)[C@H]2C[C@H](c3nc(Cc4ccccc4)no3)C[C@@H]12,?,0,0,?
CN(C)c1ccc(C(=O)NC2CCN(c3cc(-c4ccc(Cl)cc4)[nH]n3)CC2)cc1,?,0,0,0
CN1CCN(C(=O)c2cc(COc3ccc(F)cc3F)on2)CC1c1ccccc1 (stereo not drawn),20µM,0,0,?
Cn1ccc2c(C(=O)NCC3CCC(=O)N3)nc(-c3ccccc3C#N)cc21 (stereo not drawn),?,0,0,25µM
O=C(Nc1cccc(-c2nnc3n2CCCC3)c1)c1cc(C2CC2)[nH]n1,0,?,20µM,0
CC1=C[C@@H](CNC(=O)CC(C)(C)CC(=O)O)[C@H](C(C)C)C[C@H]1Cc1nc2ccc(C)cc2[nH]1,0,0,0,0
Cn1nc(C2CC2)n(C2CCN(Cc3cn[nH]c3-c3ccccc3)CC2)c1=O,0,-,-,0
Cc1ccc(CNC(=O)N2CCCC(n3c(C)cnc3C3CCOCC3)C2)cc1 (stereo not drawn),0,0,0,0
COc1ccc(-c2nc(C(C)C)nc3c2CCN(C(=O)c2ccccc2F)CC3)cc1,?,0,0,0
O=C(c1ccccc1F)N1CCCC2(C1)C(=NC1CCCC1)NC(=O)N2c1cc(F)cc(F)c1 (stereo not drawn),?,0,0,?
COCCN1Cc2ccc(NCC(C)C)nc2C(C)(C(=O)Nc2cccc(F)c2)C1 (stereo not drawn),45µM,0,0,25µM
Cc1ccc(C(=O)N(C)Cc2ccc(-c3ccccc3)cc2)cc1,89.1µM,0,0,?
OCCC1CN(Cc2nc3ccccc3s2)CCN1Cc1ccc(F)c(F)c1 (stereo not drawn),79.4µM,0,0,0
COc1cccc(CN2CCNc3cnc(-c4ccccc4)cc3C2)c1,89µM,0,0,?
COc1ccc(CNC(=O)C[C@@H]2c3nc(NC(=O)c4c(F)cccc4F)sc3C[C@@H]3[C@](C)(CO)[C@H](O)CC[C@]32C)cc1,?,0,0,0
O=c1ncn(CC2CC2)c2ccc(N3CCC(c4ccccc4)CC3)nc12,?,0,56µM,0
Cc1cn2nc(C(=O)NCc3ccc(C(F)(F)F)cc3)cc2c(N2CCCC2)n1,45µM,0,0,?
COc1cc(=O)n2c(c1C(=O)Nc1ccc(N(C)C)cc1)CCCC2,?,0,35µM,0
Cc1nn(-c2ccccc2)c2c1C(C)N(C1CCN([S+](=O)([O-])c3cccs3)CC1)C2=O (stereo not drawn),?,-,-,0
CC(C)(C)CC(=O)N1C[C@@H](CO)[C@@H]2Oc3c(F)cccc3[C@@H]21,?,-,-,0
CNC(=O)[C@@H]1CN(C(=O)c2ccc(C)nc2)C[C@H]1CO,0,0,0,0
O=C(c1ccc2[nH]ccc2c1)N1CCC(n2cc(-c3nc(-c4ccccc4)no3)nn2)C1 (stereo not drawn),15.8µM,7.94µM,?,?
SMILES,HEK293 tox,NPR1 antag,Luciferase inh,3T3 cytotox
COC(=O)[C@@H]1Cc2c([nH]c3ccccc23)[C@H]2C[C@H](NCc3cccs3)C[C@@H](c3ccccc3)N21,?,0,0,25.1µM
COc1ncccc1-c1cccc(COc2ccc3c(cnn3CC[S+](C)(=O)[O-])c2)c1,28µM,35µM,16µM,?
CCCCc1ccc(-n2cc(CN3CCN(C(C)=O)CC(O)C3)cn2)cc1 (stereo not drawn),?,0,40µM,?
COCCCNc1cc(-c2cccc(C(F)(F)F)c2)nc2c(C)noc12,79µM,0,0,?
O=C(Nc1ccccc1)N1CCCC(C(=O)N2CCC(c3nc4ncccc4[nH]3)C2)C1 (stereo not drawn),0,-,-,0
Cc1c(-c2ccccc2F)[nH]c2ccc(CNC(=O)Cn3ccc(=O)[nH]c3=O)cc12,45µM,0,10µM,45µM
COc1ccc(CNC(=O)[C@@H](C)C2CC[C@@]3(C)CC[C@H](NC(=O)COc4ccccc4)[C@@H](C)[C@@H]3[C@H]2O)cc1 (stereo partly drawn),22µM,?,0,32µM
COc1cccc(C(=O)N2CCCC(C(=O)N3CCC(N4CCOC4=O)CC3)C2)c1 (stereo not drawn),0,-,-,0
COc1cc(F)ccc1-c1cc(C(=O)NCCc2cnc[nH]2)c2c(c1)N(C)CCO2,?,0,0,100µM
CCc1noc(-c2cccn3c(CNC(=O)c4ccc5ccccc5n4)nnc23)n1,35.5µM,0,0,?
COc1ccccc1Nc1ccnc(N2CCC[C@H]2C(=O)NCc2cccnc2)n1,?,-,-,0
